Source: PubChem (National Center for Advancing Translational Sciences (NCATS))
Shown are actives, neighbours in structure and some others; about 2.5% of the full set was active somewhere.
Anesthetic bind – qHTS Assay for Identification of Novel General Anesthetics; Potency, µM (titrated, usually from 77.5 µM), without a hit: at the highest dose activity change, negative = displacement, actives largely listed as inhibitors; apoferritin/1-aminoanthracene competitive binding, fluorescence; 0.074% of 350,000 active; Ferritin light chain (Equus caballus), P02791; AID 485281, 2010; active means well fitted inhibition curve with a large enough effect; inconclusive means small, poorly fitted or top-dose-only effect; inactive means no such curve, though single readings can be large or run the other way; further: potency means the concentration at half of the fitted maximal effect; on the % scale 0 is the no-effect control and ±100 the full control effect; nearly all actives have a fitted effect of over 20% in size
Target sequence (P02791 2-175 limits assumed): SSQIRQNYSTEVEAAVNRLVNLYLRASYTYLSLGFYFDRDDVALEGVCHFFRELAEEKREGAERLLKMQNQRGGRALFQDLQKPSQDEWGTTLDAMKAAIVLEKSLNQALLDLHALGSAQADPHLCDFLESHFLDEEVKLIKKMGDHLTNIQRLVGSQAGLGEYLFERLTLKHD
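In PBS, apoferritin at 10 uM is loaded with 1-AMA from a 50% saturated solution. After 10 min of compound exposure at ambient temperature, reduced 535 nm fluorescence indicates probe displacement.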
D2 antag – HTS Assay for Allosteric Antagonists of the Human D2 Dopamine Receptor: Primary Screen for Antagonists; HEK293 TREx D2 cells, calcium flux, dopamine EC80; inhibition, % at 10 µM; D(2) dopamine receptor (Homo sapiens), P14416; 2% of 340,000 active; in the data active means inhibition above about 30%; inactive means below that, where a call was filed; further: 0% is about no effect
Target sequence (P14416 whole entry, looked up): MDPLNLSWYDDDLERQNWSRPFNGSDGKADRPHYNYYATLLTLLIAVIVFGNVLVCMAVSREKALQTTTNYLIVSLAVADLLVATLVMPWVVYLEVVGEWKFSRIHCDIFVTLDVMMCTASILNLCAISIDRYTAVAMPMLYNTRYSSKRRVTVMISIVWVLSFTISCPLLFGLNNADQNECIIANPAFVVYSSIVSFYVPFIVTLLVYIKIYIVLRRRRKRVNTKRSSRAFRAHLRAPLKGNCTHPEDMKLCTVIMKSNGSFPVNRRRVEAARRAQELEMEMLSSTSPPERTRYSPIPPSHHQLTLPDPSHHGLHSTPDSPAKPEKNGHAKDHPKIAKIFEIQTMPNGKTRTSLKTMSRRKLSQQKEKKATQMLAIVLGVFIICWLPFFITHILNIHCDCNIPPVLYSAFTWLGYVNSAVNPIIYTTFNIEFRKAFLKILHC
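Calcium flux kinetic readout in an inducible HEK293 TREx D2 line plated overnight at 30 C. After 180 s compound exposure, an EC80 dopamine challenge follows with another 180 s kinetic read to detect antagonism.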
D2 ag-1 – Beta-Arrestin HTS for Positive Allosteric Modulators of the Human D2 Dopamine Receptor: Agonists. D(2) dopamine receptor (Homo sapiens), P14416. DiscoveRx PathHunter D2 beta-arrestin, luminescence, 90 min; 100% = 57 uM dopamine signal. activation, % (concentration not given with the values). 0.084% of 360,000 active. AID 624465, 2012; in the data active means activation above about 40%; inconclusive means between about 15% and that limit
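DiscoveRx PathHunter D2 beta-arrestin cells (2,100/well) attached overnight, then compound-stimulated 90 min at 37 C in HBSS/10 mM HEPES/0.1% Tween-20 buffer; beta-galactosidase complementation read by luminescence after 1 h at ambient temperature. Dopamine 57 uM final (EC100) as control.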
D2 PAM-1 – Beta-Arrestin HTS for Positive Allosteric Modulators of the Human D2 Dopamine Receptor: Potentiators. DiscoveRx D2 beta-arrestin cells, luminescence, 90 min; 100% = 57 uM dopamine signal. AID 624464, 2012. 0.23% of 360,000 active. potentiation, % (no concentration beside the values); in the data active means potentiation above about 50%; inconclusive means mostly about 30% to 49%
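D2 cells co-treated with compound plus 50 nM dopamine (EC20) for 90 min at 37 deg C to detect potentiation. Beta-arrestin recruitment was read as enzyme-fragment luminescence after 1 h at ambient temperature. Full response was set by 57 uM dopamine.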
D2 ag-2 – HTS Assay for Allosteric Agonists of the Human D2 Dopamine Receptor: Primary Screen for Agonists. D(2) dopamine receptor (Homo sapiens), P14416. HEK293 T-REx D2 cells, calcium flux agonist mode. activation, % at 2 µM. 0.53% of 340,000 active. AID 485358, 2010;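 active means activation over 3 SD above normal in the single-dose calcium agonist read, cut at about 30% in these data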; further: 0% is about no effect
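Tetracycline-induced HEK293 Trex cells with D2 receptor force-coupled to calcium signaling, plated overnight at 30 C and loaded with no-wash calcium dye. Calcium flux read kinetically for 180 s after compound addition; responses flag agonists.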
D2 PAM-2 – HTS Assay for Positive Allosteric Modulators of the Human D2 Dopamine Receptor: Primary Screen for Potentiators; HEK293 T-REx D2, calcium flux, EC20 dopamine potentiation; potentiation, % at 10 µM; 0.34% of 340,000 active; AID 485347, 2010;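 active means potentiation over 3 SD above the plate norm, cut at about 30% in these data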; further: 0% is about no effect
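Using a no-wash calcium dye in inducible, force-coupled HEK293 Trex cells expressing D2, we tracked fluorescence each second for 180 s after compound, then for 180 s after EC20 dopamine to detect augmented signalling.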
* marks the source's active call; other numbers are inactive results; u = inconclusive; x = not tested or not shown.

SMILES | Anesthetic bind | D2 antag | D2 ag-1 | D2 PAM-1 | D2 ag-2 | D2 PAM-2
Cc1c(Cl)ccc2c(C(=O)O)cc(-c3ccccc3)nc12 | -3% | 52* | -5 | -5 | -2 | -14
COc1ccccc1N1CCN(CCCCN2C(=O)C3CCCN3C2=O)CC1 (configuration not stated) | x | x | 2 | -24 | x | x
CC(C)c1ccccc1NC(=O)c1ccc(CN(c2ccccc2)S(=O)(=O)c2ccccc2)cc1 | 4% | -21 | x | x | 2 | -5
COc1nc(NC23CC4CC(CC(C4)C2)C3)nc(OC)n1 | 7.1µM* | 4 | 0 | 5 | 0 | -19
CC(C)C[C@@H](C(=O)NC1CCN(Cc2ccccc2)CC1)N1C(=O)N2CCc3c([nH]c4ccccc34)[C@@]2(C)C1=O | u | 31* | -8 | -83 | 1 | -15
C=CCN1C(=O)C2(C(C(=O)c3ccc(C)o3)=C(O)C(=O)N2CCCN2CCOCC2)c2ccccc21 (configuration not stated) | -12% | -6 | -1 | -24 | 0 | 5
CCn1cc(/C=N/NC(=O)c2cc3c(ccc4ccccc43)o2)c2ccccc21 | 6% | -5 | 0 | u | 0 | 35*
COC(=O)C1=C(C)NC2=C(C(=O)CC(C)(C)C2)C1c1ccccn1 (configuration not stated) | 112% | -7 | 0 | 3 | 1 | 33*
CC1CCN(CCOc2ccccc2-c2ccccc2)CC1 | -5% | 75* | -5 | -14 | 0 | -15
Cc1ccc(OCCSc2ncccn2)c(C)c1 | -22% | 37* | -1 | -16 | -2 | 10
Cc1ccc(S(=O)(=O)N2CCN(C(=O)c3ccccc3)CC2)cc1 | -6% | x | -2 | -16 | x | x
COc1cccc(N2CCN(Cc3ncc(-c4ccccc4)o3)CC2)c1 | -2% | 48* | -1 | -17 | -1 | -28
CCNc1nc(OC)nc(Oc2ccc(=O)n(-c3ccccc3)n2)n1 | 5% | -6 | -1 | -7 | 1 | 38*
Cc1ccc(S(=O)(=O)N2CCN(C(=O)COC(=O)/C=C/c3ccccc3F)CC2)c(C)c1 | x | -10 | -3 | -12 | 0 | 8
CC(C)=N/N=C1/NC(=O)C(CC(=O)Nc2cc(Cl)ccc2C)S1 (configuration not stated) | -6% | 46* | -4 | -36 | 0 | -18
CCOC(=O)C1CCN(C(=O)CCc2nc3ccccc3[nH]2)CC1 | 7% | 61* | 0 | -5 | 0 | 0
O=C(Cc1ccc(Cl)cc1)Nc1ccc(Br)cc1 | -3% | 44* | 1 | -26 | 0 | -22
C=C(C)CN1C(=O)C2(OCCO2)c2ccccc21 | 8% | -8 | -1 | -2 | 0 | -6
COc1ccc(CN2CCCC(C(=O)Nc3cccc(-n4cccn4)c3)C2)cc1 (configuration not stated) | -10% | 79* | -1 | -33 | 0 | -24
Cc1ccc(NC(=O)CS(=O)CC(=O)N(C2CCCC2)C(C)C(=O)NC2CCCCC2)cc1 (configuration not stated) | 3% | 2 | -1 | -27 | 0 | 49*
CN1CCN(C(=O)c2ccc3c(c2)N(Cc2c(F)cccc2Cl)C(=O)c2ccccc2S3)CC1 | 2% | x | x | x | 12 | -21
CCOC(=O)c1sc(NC(=O)c2ccncc2)c(C#N)c1C | -1% | -1 | 0 | u | 8 | 31*
CCN(Cc1ccccc1)C1CCN(Cc2ccccc2)CC1 | -5% | 25 | -5 | -4 | -1 | -22
COC(=O)c1sccc1NC(=S)N1CCC(C(N)=O)CC1 | -5% | 36* | -4 | 1 | 0 | 2
COc1ccc(NS(=O)(=O)c2cc(Br)cc3c2N(C(C)=O)CC3)cc1 | 28% | 63* | -18 | -13 | 0 | -34
SMILES | Anesthetic bind | D2 antag | D2 ag-1 | D2 PAM-1 | D2 ag-2 | D2 PAM-2
COc1ccc(/C=C/C(=O)Nc2ccc(Cl)cc2Cl)cc1 | -6% | x | x | x | -2 | -4
CC(C)(C)c1ccc(C(=O)NNC(=O)c2ccncc2)cc1 | -16% | 1 | 0 | -3 | 1 | 7
O=C(CCN1CCN(C(c2ccccc2)c2ccccc2)CC1)N/N=C/c1ccc(O)cc1 | -13% | -11 | -3 | -27 | -3 | -19
O=C(NC1CCSc2ccccc21)c1cccc(Cl)c1 (configuration not stated) | -10% | -3 | 0 | -8 | 0 | 2
O=C1CN(C(=O)c2ccc3nc(Cc4cccc(Cl)c4)oc3c2)CCN1 | -7% | -5 | -1 | -2 | 0 | 12
O=c1c2c3c(sc2nc2n1CCCCC2)CCCCC3 | 1% | 57* | x | x | 0 | 8
Nc1c(Cl)ncnc1NCCO | 2% | -1 | -5 | 4 | 1 | 2
Nc1cc(C(F)(F)F)ccc1Nc1ccccc1 | u | 67* | 3 | 1 | 0 | -7
COc1ccccc1NC(=O)C1CCCN(S(=O)(=O)c2ccc(-n3cnnn3)cc2)C1 (configuration not stated) | 4% | -21 | 4 | -2 | -1 | -3
CC1CCc2c(sc3nn[nH]c(=O)c23)C1 (configuration not stated) | 25µM* | 7 | 1 | -22 | -1 | -4
COc1ccc(NC(=O)c2ccc3c(c2)C(=O)N(CC2CCCO2)C3=O)cc1 (configuration not stated) | -4% | 4 | 5 | -3 | 0 | 4
CCOC(=O)Nc1ccc2c(c1)Cc1cc([N+](=O)[O-])ccc1-2 | x | x | 0 | -20 | x | x
COc1cc(/C=N/NC(=O)CC2(C)OCCCO2)ccc1OCc1ccc(Cl)cc1Cl | -5% | 31* | -1 | -3 | 0 | -6
CCCn1c2ccccc2c2nc3ccccc3nc21 | -6% | 0 | -4 | -13 | -1 | 47*
CCN(CC)CCNC(=O)c1ccc(N2CCCCC2)c(NS(=O)(=O)c2ccc(C)cc2)c1 | -2% | 56* | -5 | -26 | 1 | -17
Cc1cccc(OCc2nnc(SCC(=O)NCC3CCCO3)n2C)c1 (configuration not stated) | -7% | 7 | -1 | -4 | 0 | 37*
COC(=O)C1=C(C(=O)OC)[C@@H]2N(C)c3ccc(OC)cc3[C@@]23C[C@@H](C(=O)OC)N(S(=O)(=O)c2ccc([N+](=O)[O-])cc2)C3=N1 | -9% | 5 | u | 3 | 1 | -7
O=C(COc1ccccc1)N/N=C/c1sc(=O)n(Cc2cccc(C(=O)O)c2)c1Cl | -1% | 44* | 3 | -4 | 0 | -5
Cc1cccc(CS(=O)(=O)Cc2ccc(C(=O)NCc3cccnc3)o2)c1 | 5% | 33* | 0 | -1 | 2 | x
